Test results from PubChem BioAssay (NCI).
The panel holds about 83,000 compounds, 20% with a hit somewhere; the sample as a whole holds those more often.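 Growth was measured after 48 h exposure to one concentration of compound in 96-well plates. Values under 10 count as active.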 The source made the active and inactive calls.

Assays:
Assay in all cases: NCI-60 one-dose screen, 48 h (100 = growth as untreated, 0 = no growth, -100 = all killed)
Conditions in all cases: 10 µM unless noted
SK-MEL-2 melanoma = system: SK-MEL-2 melanoma
EKVX NSCLC = system: EKVX NSCLC
SN12C renal = system: SN12C renal
UO-31 renal = system: UO-31 renal
TK-10 renal = system: TK-10 renal
ACHN renal = system: ACHN renal
CAKI-1 renal = system: CAKI-1 renal
A498 renal = system: A498 renal
CCRF-CEM leukemia = system: CCRF-CEM leukemia
MOLT-4 leukemia = system: MOLT-4 leukemia

Measured: growth

COc1ncnc2c(-c3ccccc3)cn(COCc3ccccc3)c12
active: MOLT-4 leukemia 7.9%
inactive: SK-MEL-2 melanoma 34.5% | EKVX NSCLC 41.4% | SN12C renal 66.6% | UO-31 renal 44.2% | TK-10 renal 43.1% | ACHN renal 51% | CAKI-1 renal 64.3% | A498 renal 51.9% | CCRF-CEM leukemia 41.1%

C#CCNC(=O)CC[C@]1(C)[C@H]2CC[C@@H]3[C@@H]([C@@](C)(O)CCC=C(C)C)CC[C@@]3(C)[C@]2(C)CC[C@H]1C(=C)C
inactive: SK-MEL-2 melanoma 49.1% [100 µM] | EKVX NSCLC 71.7% [100 µM] | SN12C renal 43.9% [100 µM] | TK-10 renal 70.5% [100 µM] | A498 renal 67.1% [100 µM]
active: UO-31 renal -95.8% [100 µM] | ACHN renal 7.69% [100 µM] | CAKI-1 renal 1.83% [100 µM] | CCRF-CEM leukemia -34.4% [100 µM] | MOLT-4 leukemia -29% [100 µM]

CCOC(=O)c1nn(C2CCCCO2)c2ccc(NC(=O)CSc3nc4ccccc4c(=O)[nH]3)cc12 (stereo not given)
inactive: SK-MEL-2 melanoma 105% | EKVX NSCLC 102% | SN12C renal 87% | UO-31 renal 79.6% | TK-10 renal 108% | ACHN renal 93.6% | CAKI-1 renal 77.7% | A498 renal 69.7% | CCRF-CEM leukemia 93.1% | MOLT-4 leukemia 103%

C=C(C)[C@@H]1CC[C@]2(C)[C@H](CC=C3[C@@H]4[C@@H](C)[C@H](C)CC[C@]4(C(N)=O)CC[C@]32C)[C@@]1(C)CCC#N
inactive: EKVX NSCLC 11.8% [100 µM]
active: SK-MEL-2 melanoma -62.5% [100 µM] | SN12C renal -75.7% [100 µM] | UO-31 renal -91.5% [100 µM] | TK-10 renal -10.2% [100 µM] | ACHN renal -1.6% [100 µM] | CAKI-1 renal 6.4% [100 µM] | A498 renal -33.6% [100 µM] | CCRF-CEM leukemia -7.62% [100 µM] | MOLT-4 leukemia -1.01% [100 µM]

C#CC(OC(=O)N(C)C)(c1ccccc1)c1ccc(F)cc1 (stereo not given)
inactive: SK-MEL-2 melanoma 102% | EKVX NSCLC 116% | SN12C renal 96.7% | UO-31 renal 89.3% | TK-10 renal 125% | ACHN renal 101% | CAKI-1 renal 91.8% | A498 renal 105% | CCRF-CEM leukemia 116% | MOLT-4 leukemia 98%

CC1(C)C(=NO)C(C)(C)C1=NO
active: CCRF-CEM leukemia 7.92% | MOLT-4 leukemia 8.62%
inactive: SK-MEL-2 melanoma 117% | EKVX NSCLC 114% | SN12C renal 110% | UO-31 renal 104% | TK-10 renal 104% | ACHN renal 112% | CAKI-1 renal 109% | A498 renal 109%

COc1c(C(C)=O)c(OCCCCOc2c(C(C)=O)c(OC)c3ccoc3c2OC)c(OC)c2occc12
inactive: SK-MEL-2 melanoma 42% | EKVX NSCLC 56.7% | SN12C renal 88.1% | UO-31 renal 124% | TK-10 renal 43.8% | ACHN renal 75.7% | CAKI-1 renal 68% | A498 renal 81.1% | CCRF-CEM leukemia 58% | MOLT-4 leukemia 36.2%

C=CC1=C(C)C2=NC1=CC1=NC(=CC3=C(C)C4=C(O)C(C(=O)O)C(=C5NC(=C2)C(C)C5CCC(=O)O)C4=N3)C(CC)=C1C (stereo not given)
inactive: SK-MEL-2 melanoma 129% | EKVX NSCLC 103% | SN12C renal 101% | UO-31 renal 73.6% | TK-10 renal 106% | ACHN renal 98.7% | CAKI-1 renal 101% | A498 renal 106% | CCRF-CEM leukemia 96.3% | MOLT-4 leukemia 96.9%

C=CCCCCOc1ccccc1-c1cnc(OCCCCC=C)n1C
inactive: SK-MEL-2 melanoma 46.1% | EKVX NSCLC 85.2% | SN12C renal 91.1% | UO-31 renal 69.3% | TK-10 renal 75% | ACHN renal 84.5% | CAKI-1 renal 54.9% | A498 renal 51.1% | CCRF-CEM leukemia 80.9% | MOLT-4 leukemia 91.4%

Cc1ccc(-c2cc(-c3ccc(C)cc3)nc(NCCNc3ccnc4cc(Cl)ccc34)n2)cc1
active: SK-MEL-2 melanoma -72.6% | SN12C renal -88.3% | UO-31 renal -68.5% | TK-10 renal -49.2% | ACHN renal -87.5% | CAKI-1 renal -47.8% | CCRF-CEM leukemia 2.06% | MOLT-4 leukemia -29.6%
inactive: EKVX NSCLC 24.6% | A498 renal 68.4%

COc1cc2c(c(OC)c1OC)-c1ccc(NNC(N)=S)c(=O)cc1[C@@H](NC(C)=O)CC2
active: SK-MEL-2 melanoma -8.39%
inactive: EKVX NSCLC 51.2% | SN12C renal 35.9% | UO-31 renal 50.8% | TK-10 renal 58.7% | ACHN renal 46.3% | CAKI-1 renal 37.5% | A498 renal 46.6% | CCRF-CEM leukemia 20.8% | MOLT-4 leukemia 23.1%

COc1ccc2nc3cc(Cl)ccc3c(Nc3ccc(O)cc3)c2c1
inactive: SK-MEL-2 melanoma 110% | EKVX NSCLC 94.5% | SN12C renal 67.2% | UO-31 renal 62.1% | TK-10 renal 88% | ACHN renal 66.6% | CAKI-1 renal 71.5% | A498 renal 57.2% | CCRF-CEM leukemia 23.9%
active: MOLT-4 leukemia 9.49%

Cn1cc(-c2noc(-c3cn(C)c4ncccc34)n2)c2cc(Cl)ccc21
inactive: SK-MEL-2 melanoma 97.3% | EKVX NSCLC 89.3% | SN12C renal 92.1% | UO-31 renal 78.9% | TK-10 renal 89.5% | ACHN renal 89.3% | CAKI-1 renal 86.6% | A498 renal 82.7% | CCRF-CEM leukemia 99.8% | MOLT-4 leukemia 96.1%

COc1ccc2c(c1)C(C)Cc1c(Cl)nc(C)nc1N2C (stereo not given)
inactive: SK-MEL-2 melanoma 37.3% | EKVX NSCLC 34.4% | SN12C renal 32.6% | UO-31 renal 50.9% | TK-10 renal 44.4% | ACHN renal 55.2% | CAKI-1 renal 25.4% | CCRF-CEM leukemia 14.7% | MOLT-4 leukemia 20.3%
active: A498 renal -5.78%

Cn1cc(-c2nnc(-c3cn(C)c4ncccc34)o2)c2ccccc21
active: A498 renal -20.3%
inactive: SK-MEL-2 melanoma 34.4% | EKVX NSCLC 49.9% | SN12C renal 28.4% | UO-31 renal 18% | TK-10 renal 69.9% | ACHN renal 36% | CAKI-1 renal 30.9% | CCRF-CEM leukemia 49.8% | MOLT-4 leukemia 18.3%

CCCCCCCCCCCCCCNC(=O)Nc1ccc(Cl)c(Cl)c1
inactive: SK-MEL-2 melanoma 14.5% | EKVX NSCLC 31.9% | SN12C renal 20.2% | TK-10 renal 41.3% | CAKI-1 renal 10.8% | A498 renal 96.7% | CCRF-CEM leukemia 63.7% | MOLT-4 leukemia 103%
active: UO-31 renal 8.71% | ACHN renal 9.14%

COc1cc2c(c(Br)c1N)-c1cc(Br)c(N)cc1C2=O
inactive: SK-MEL-2 melanoma 108% | EKVX NSCLC 34.8% | SN12C renal 39.9% | UO-31 renal 51.7% | TK-10 renal 27.2% | ACHN renal 57.6% | CAKI-1 renal 74.3% | A498 renal 61.7% | CCRF-CEM leukemia 86% | MOLT-4 leukemia 97.2%

Cc1ccc(Cn2c(O)c(N=NC(=O)c3ccc(S(N)(=O)=O)cc3)c3ccccc32)cc1
inactive: SK-MEL-2 melanoma 109% | EKVX NSCLC 103% | SN12C renal 96.9% | UO-31 renal 73% | TK-10 renal 106% | ACHN renal 93.3% | CAKI-1 renal 92.9% | A498 renal 86.8% | CCRF-CEM leukemia 106% | MOLT-4 leukemia 93.8%

CCOC(=O)c1nn(C2CCCCO2)c2ccc(NC(=O)CN3CCOCC3)cc12 (stereo not given)
active: CCRF-CEM leukemia 1.49%
inactive: SK-MEL-2 melanoma 108% | EKVX NSCLC 100% | SN12C renal 101% | UO-31 renal 86.6% | TK-10 renal 109% | ACHN renal 99.6% | CAKI-1 renal 84.2% | A498 renal 99.9% | MOLT-4 leukemia 96.1%

Nc1cccc2c1C(=O)c1cccc(NC(=O)c3ccccc3)c1C2=O
active: EKVX NSCLC 2.26% | UO-31 renal 9.99%
inactive: SK-MEL-2 melanoma 33.4% | SN12C renal 47.1% | TK-10 renal 32.1% | ACHN renal 41.5% | CAKI-1 renal 12% | A498 renal 16.7% | CCRF-CEM leukemia 12.6% | MOLT-4 leukemia 41%

N#CC1C(=O)NC(c2ccccc2[N+](=O)[O-])c2sc3c(F)cccc3c21 (stereo not given)
active: CAKI-1 renal 5.27% | A498 renal -60.7%
inactive: SK-MEL-2 melanoma 82.6% | EKVX NSCLC 64.8% | SN12C renal 78.1% | UO-31 renal 53.8% | TK-10 renal 41.1% | ACHN renal 65.8% | CCRF-CEM leukemia 86.9% | MOLT-4 leukemia 86.6%

COc1ccc(C2CC(c3ccc4ccccc4c3)=NN2c2nc(O)c(C3=c4cc(OC)ccc4=NC3=O)s2)cc1 (stereo not given)
active: SK-MEL-2 melanoma -69.6% | EKVX NSCLC -67.3% | SN12C renal -56% | UO-31 renal -77.3% | TK-10 renal -71% | ACHN renal -51.2% | CAKI-1 renal -59.6% | A498 renal -83.2% | CCRF-CEM leukemia 8.68% | MOLT-4 leukemia -13.2%

COc1ccc2c3ccnc(C(F)(F)F)c3n(CCCCN)c2c1
inactive: SK-MEL-2 melanoma 55.3% | EKVX NSCLC 45.7% | SN12C renal 51.6% | UO-31 renal 13.4% | TK-10 renal 61.3% | ACHN renal 26.8% | CAKI-1 renal 29.6% | A498 renal 17% | CCRF-CEM leukemia 72.7% | MOLT-4 leukemia 51%

CC[C@]12C=CCN3CC[C@@]4(c5ccc(OC)cc5N(C)[C@H]4[C@@](O)(C(=O)OC)[C@@H]1OC(=O)CCC(=O)O[C@H]1CC[C@H]4[C@@H]5CCC6=CC(=O)CC[C@@H]6[C@H]5CC[C@]14C)[C@@H]32
inactive: EKVX NSCLC 16.1% [100 µM] | TK-10 renal 12.4% [100 µM]
active: SK-MEL-2 melanoma -79.8% [100 µM] | SN12C renal 7.65% [100 µM] | UO-31 renal -7.86% [100 µM] | ACHN renal -0.641% [100 µM] | CAKI-1 renal 6.42% [100 µM] | A498 renal -15.8% [100 µM] | CCRF-CEM leukemia 5.61% [100 µM] | MOLT-4 leukemia -6.15% [100 µM]
